Experimental data from PubChem BioAssay (Tox21).
Records with an inconclusive call do not appear. Calls of active or inactive are those of the source. Unless noted, the call rests on the fitted dose curve; in most records, active means well fitted curve in the direction sought with a large enough effect in the repeat runs; inconclusive means weak or mixed curves; inactive means no such curve, though single readings can be large; an effect the other way counts as inactive or inconclusive.

What was measured:
[1] = qHTS assay for small molecule agonists of the p53 signaling pathway (AID 651631; calls by dose curve; further: nearly all actives have a fitted effect of over 15% in size; further: potency means the concentration at half of the fitted maximal effect)
How it was run: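 Quantitative high-throughput format: 4,000 p53RE-bla HCT-116 cells/well, 5 h pre-incubation, 16 h compound exposure at 37 °C, 2 h room-temperature substrate step, fluorescence intensity measured.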

[2] = qHTS assay for small molecules that induce genotoxicity in human embryonic kidney cells expressing luciferase-tagged ATAD5 (AID 651632); further: nearly all actives have a fitted effect of over 15% in size
How it was run: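 Increased luciferase signal from ATAD5-tagged reporter cells indicates DNA-damage-driven ATAD5 induction. HEK293T cells are treated for 16 hr at 37C before detection with Amplite.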

[3] = qHTS assay for small molecule agonists of the p53 signaling pathway - cell viability (AID 651633; calls by dose curve;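 further: p53RE-bla HCT reporter cells with a stable beta-lactamase p53 reporter; series mostly up to about 83 µM; nearly all actives have a fitted effect of over 30% in size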)
How it was run: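 Viability counter-read: CellTiter-Glo luminescence (30 min, room temperature) in the same p53RE-bla plates. These plates had been exposed to compounds for 16 h at 37 C.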

[4] = qHTS assay for small molecules that induce genotoxicity in human embryonic kidney cells expressing luciferase-tagged ATAD5 - cell viability (AID 651634; calls by dose curve; further: nearly all actives have a fitted effect of over 25% in size)
How it was run: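 Cytotoxicity counterscreen in HEK293T cells bearing an ATAD5-luciferase reporter: live-cell protease activity measured by CellTiter-Fluor fluorescence after 15.5 hr compound exposure.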

[5] = qHTS assay for small molecule disruptors of the mitochondrial membrane potential - cell viability (AID 720634; calls by dose curve;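 further: human HepG2 liver cancer cells; series mostly up to about 83 µM; nearly all actives have a fitted effect of over 20% in size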)
How it was run: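 After overnight attachment at 37 C, HepG2 cells received compound or DMSO vehicle for 1 hr. Viability is then taken from ATP-driven luminescence following a 30 min room-temperature CellTiter-Glo step.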

[6] = qHTS assay for small molecule disruptors of the mitochondrial membrane potential (AID 720635)
How it was run: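 Mitochondrial membrane potential tracked with Mito-MPS dye, red aggregates (ex 540/em 590 nm) against green monomers (ex 490/em 535 nm). Compound treatment 1 hr at 37C, dye 30 min in HepG2.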

[7] = qHTS assay to test for compound auto fluorescence at 590 nm (red) in HepG2 cells (AID 720674)
How it was run: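 Red autofluorescence (Ex/Em 540/590 nm, Rose Bengal sodium equivalents) was measured in HepG2 cells, 2,000 per well in MEM plus 10% FBS, plated overnight at 37 C. Readings were taken 1 hr after adding 23 nL compound or DMSO, at 37 C and 5% CO2.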

[8] = qHTS assay to test for compound auto fluorescence at 535 nm (green) in HepG2 cells (AID 720675)
[9] = qHTS assay to test for compound auto fluorescence at 460 nm (blue) in HEK293 cells (AID 720678)
How it was run: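 Measured: blue fluorescence (Ex 405/Em 460 nm) of compound-treated HEK293 cells, incubated overnight at 37C with 5% CO2 and scaled to triamterene equivalents.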

[10] = qHTS assay to test for compound auto fluorescence at 590 nm (red) in HEK293 cells (AID 720679)
How it was run: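 Using HEK293 cells at 2,000 per well, the screen added 23 nL of each compound after cell attachment and incubated overnight (37C, 5% CO2). The plate reader then captured red-label fluorescence, Ex/Em 540/590nm.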
On the % scale 0 is the no-effect control and ±100 the full control effect.

Cn1c(=O)c2c(ncn2CC(O)CO)n(C)c1=O (configuration not stated)
inactive: Potency [1] | Potency [2] | Potency [3] | Potency [4] | Potency [5] | Potency [6] | fluorescence, relative to Rose Bengal [7] 0.442% [at 18.6 µM] | fluorescence, % of fluorescein control [8] -0.21% [at 18.6 µM] | fluorescence, % of triamterene [9] -0.206% [at 18.6 µM] | fluorescence, % of fluorescent control [10] -0.424% [at 18.6 µM]

COc1ccc2[nH]c(S(=O)Cc3ncc(C)c(OC)c3C)nc2n1 (configuration not stated)
inactive: Potency [1] | Potency [2] | Potency [3] | Potency [4] | Potency [5] | Potency [6] | outcome [7] | outcome [8] | outcome [10]

Cc1ccc(C)o1
inactive: Potency [1] | Potency [2] | Potency [3] | Potency [4] | Potency [5] | Potency [6] | outcome [8] | Potency [9]

CC(=O)CC(=O)c1ccccc1
inactive: Potency [1] | Potency [2] | Potency [3] | Potency [4] | Potency [5] | Potency [6] | outcome [7] | outcome [8] | Potency [9] | outcome [10]

CC(C)CCCC(C)CCO (configuration not stated)
inactive: Potency [1] | Potency [2] | Potency [3] | Potency [4] | Potency [5] | Potency [6] | outcome [7] | outcome [8] | Potency [9] | outcome [10]

CCCCCCCCCC(=O)OCC
inactive: Potency [1] | Potency [2] | Potency [3] | Potency [4] | Potency [5] | Potency [6] | outcome [7] | outcome [8] | Potency [9] | outcome [10]

CCOC(=S)SSC(=S)OCC
inactive: Potency [1] | Potency [2] | Potency [3] | Potency [4] | Potency [5] | Potency [6] | outcome [7] | outcome [8] | Potency [9] | outcome [10]

CC(=O)OC/C=C/c1ccccc1
inactive: Potency [1] | Potency [2] | Potency [3] | Potency [4] | Potency [5] | Potency [6] | outcome [7] | outcome [8] | Potency [9] | outcome [10]

CC[C@]12CCCN3CCc4c(n(c5ccccc45)C(=O)C1)[C@@H]32
active: Potency [1] 2.54 µM
inactive: Potency [2] | Potency [3] | Potency [4] | Potency [5] | Potency [6] | fluorescence, % of triamterene [9] 0.0203% [at 18.6 µM] | fluorescence, % of fluorescent control [10] 0.0084% [at 18.6 µM]

O=C=NC1CCC(CC2CCC(N=C=O)CC2)CC1 (configuration not stated)
inactive: Potency [1] | Potency [2] | Potency [3] | Potency [4] | Potency [5] | outcome [7] | outcome [8]

CCCCCCCCCCCCCCCC(=O)OC/C=C(C)/C=C/C=C(C)/C=C/C1=C(C)CCCC1(C)C
inactive: Potency [1] | Potency [2] | Potency [3] | Potency [4] | Potency [5] | Potency [6] | outcome [8] | Potency [9]

COc1ccccc1OC(=O)Oc1ccccc1OC
inactive: Potency [1] | Potency [2] | Potency [3] | Potency [4] | Potency [5] | Potency [6] | outcome [8] | Potency [9] | outcome [10]

OCC1CC2CC1C1CCC(CO)C21 (configuration not stated)
inactive: Potency [1] | Potency [2] | Potency [3] | Potency [4] | Potency [5] | Potency [6] | outcome [7] | outcome [8] | Potency [9] | outcome [10]

CC(C)(C)C1CCCCC1O (configuration not stated)
inactive: Potency [1] | Potency [2] | Potency [3] | Potency [4] | Potency [5] | Potency [6] | outcome [7] | outcome [8] | Potency [9] | outcome [10]

O=C(c1ccc(O)cc1)c1ccc(O)cc1
inactive: Potency [1] | Potency [2] | Potency [3] | Potency [4] | Potency [5] | outcome [7] | outcome [8] | Potency [9] | outcome [10]

CC1CCc2cc(F)cc3c(=O)c(C(=O)O)cn1c23 (configuration not stated)
inactive: Potency [1] | Potency [2] | Potency [3] | Potency [4] | outcome [7] | outcome [8] | Potency [9] | outcome [10]

CCCC(=O)OCC
inactive: Potency [1] | Potency [2] | Potency [3] | Potency [4] | Potency [5] | outcome [7] | outcome [8] | Potency [9] | outcome [10]

CC(=O)O[C@H]1C[C@@H]2CC[C@@H]3[C@H](CC[C@@]4(C)[C@H]3C[C@H]([N+]3(C)CCCCC3)[C@@H]4OC(C)=O)[C@@]2(C)C[C@@H]1N1CCCCC1
inactive: Potency [1] | Potency [2] | Potency [3] | Potency [4] | Potency [6] | outcome [8] | Potency [9] | outcome [10]

CC(=O)Nc1ccc(/C=N/NC(N)=S)cc1
inactive: Potency [1] | Potency [2] | Potency [3] | Potency [4] | Potency [5] | outcome [7] | outcome [8] | Potency [9] | outcome [10]

COc1ccc(C(C)=O)cc1
inactive: Potency [1] | Potency [2] | Potency [3] | Potency [4] | Potency [5] | outcome [7] | outcome [8] | Potency [9] | outcome [10]

Cc1ccc2c(ccc3ccccc32)c1
inactive: Potency [1] | Potency [2] | Potency [3] | Potency [4] | outcome [7] | outcome [8] | Potency [9] | outcome [10]

O=C(O)c1cccc(N(Cc2cccnc2)c2ccc(OC(F)F)c(OC(F)F)c2)c1
inactive: Potency [1] | Potency [2] | Potency [3] | Potency [4] | Potency [5] | outcome [8] | outcome [10]

Cc1cc(NC(=O)C(=O)O)cc(C)c1Oc1ccc(O)c2c1CCC2
inactive: Potency [1] | Potency [2] | Potency [3] | Potency [4] | Potency [5] | outcome [7] | outcome [8] | outcome [10]

CC1=CCC(C(C)C)C=C1 (configuration not stated)
inactive: Potency [1] | Potency [2] | Potency [3] | Potency [4] | outcome [7] | outcome [8] | Potency [9] | outcome [10]
